# Source: PubChem BioAssay (NCATS)
# Results filed as inconclusive are left out. Entries that show only a call come without a potency. Activity calls are given as the source filed them. Unless noted, calls come from the whole dose curve; as a rule, active = well fitted curve in the direction sought with a large enough effect; inconclusive = small, poorly fitted or top-dose-only effect, or another doubt; inactive = no such curve, though single readings can be large; an effect the other way counts as inactive or inconclusive. Peptide text beside a SMILES is read from it.
# Legend:
# [1] = target: Cytochrome P450 3A4 (Homo sapiens) (UniProt P08684); test: qHTS Assay for Inhibitors and Substrates of Cytochrome P450 3A4 (AID 884); note: nearly all actives have a fitted effect of over 50% in size
# Cytochrome P450 3A4 (Homo sapiens), sequence (P08684 whole entry, looked up): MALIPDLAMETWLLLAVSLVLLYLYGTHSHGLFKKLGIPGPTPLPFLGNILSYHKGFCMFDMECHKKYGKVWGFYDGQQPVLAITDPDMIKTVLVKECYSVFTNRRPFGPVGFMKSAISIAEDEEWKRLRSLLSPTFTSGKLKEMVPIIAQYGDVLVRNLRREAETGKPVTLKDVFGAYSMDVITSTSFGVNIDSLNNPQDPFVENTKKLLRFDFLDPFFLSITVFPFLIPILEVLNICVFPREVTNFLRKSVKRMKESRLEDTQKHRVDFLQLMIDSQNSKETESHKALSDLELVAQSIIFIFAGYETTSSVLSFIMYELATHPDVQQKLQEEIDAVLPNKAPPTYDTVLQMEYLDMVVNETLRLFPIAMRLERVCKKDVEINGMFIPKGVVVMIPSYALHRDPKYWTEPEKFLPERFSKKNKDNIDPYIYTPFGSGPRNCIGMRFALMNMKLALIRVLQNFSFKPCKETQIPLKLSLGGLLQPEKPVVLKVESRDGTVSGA
# Summary of the method: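 20 nM human CYP3A4 with 25 uM Luciferin-PPXE (at KM) in 200 mM KPO4, preincubated 10 min with compound; NADPH regeneration started a 60 min RT reaction. Luciferin detected by luminescence, normalized to 57 uM ketoconazole as full inhibition.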
# [2] = Confirmation and Secondary Assay for Modulators of Hemoglobin Beta Chain Splicing at IVS2 654 locus (AID 910);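 note: per-well total GFP intensity by laser scanning cytometry after 2-day treatment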
# Summary of the method: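 HeLa cells stably carrying EGFP interrupted by mutant beta-globin IVS2-654 intron (CMV-driven) were treated with compound for 2 days at 37C; corrected splicing was scored as total peak GFP intensity per well (488 nm excitation, 500-520 nm emission).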
# [3] = Confirmation and Secondary Assay for Modulators of Hemoglobin Beta Chain Splicing at IVS2 705 locus (AID 930);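 note: HeLa cells stably expressing the EGFP-705 splicing reporter; GFP fluorescence per well restored by corrected splicing of the IVS2-705 intron in EGFP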
# Summary of the method: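 Splice-correction reporter: EGFP cDNA split by beta-globin intron 2 bearing the 705 mutation, stably in HeLa. Compound incubation 2 days, 37C; fluorescent objects 5-250 µm summed per well.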
# [4] = qHTS Assay for Lipid Storage Modulators (AID 1519; calls by dose curve); conditions: Drosophila S3 cells, BODIPY lipid droplet/cell ratio, laser cytometry, cells loaded with oleic acid; for activity change, negative = inhibition: at 57.5 µM (top of the series)
# Summary of the method: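 Cells seeded at 5,000 per well were treated with compounds over a concentration series and loaded with oleic acid (400 uM, as added). Lipid droplet fluorescence (488 nm excitation, 500-530 nm channel) was read by laser-scanning cytometry and normalized to 20 uM Triacsin C.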
# [5] = target: Ubiquitin carboxyl-terminal hydrolase 1 (Homo sapiens) (UniProt O94782); test: Inhibitors of USP1/UAF1: Pilot qHTS (AID 504865);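 note: rhodamine fluorescence freed from ubiquitin-rhodamine substrate followed over time; top concentration of the series differs between compounds; nearly all actives have a fitted effect of over 35% in size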
# Ubiquitin carboxyl-terminal hydrolase 1 (Homo sapiens), sequence (O94782 whole entry, looked up): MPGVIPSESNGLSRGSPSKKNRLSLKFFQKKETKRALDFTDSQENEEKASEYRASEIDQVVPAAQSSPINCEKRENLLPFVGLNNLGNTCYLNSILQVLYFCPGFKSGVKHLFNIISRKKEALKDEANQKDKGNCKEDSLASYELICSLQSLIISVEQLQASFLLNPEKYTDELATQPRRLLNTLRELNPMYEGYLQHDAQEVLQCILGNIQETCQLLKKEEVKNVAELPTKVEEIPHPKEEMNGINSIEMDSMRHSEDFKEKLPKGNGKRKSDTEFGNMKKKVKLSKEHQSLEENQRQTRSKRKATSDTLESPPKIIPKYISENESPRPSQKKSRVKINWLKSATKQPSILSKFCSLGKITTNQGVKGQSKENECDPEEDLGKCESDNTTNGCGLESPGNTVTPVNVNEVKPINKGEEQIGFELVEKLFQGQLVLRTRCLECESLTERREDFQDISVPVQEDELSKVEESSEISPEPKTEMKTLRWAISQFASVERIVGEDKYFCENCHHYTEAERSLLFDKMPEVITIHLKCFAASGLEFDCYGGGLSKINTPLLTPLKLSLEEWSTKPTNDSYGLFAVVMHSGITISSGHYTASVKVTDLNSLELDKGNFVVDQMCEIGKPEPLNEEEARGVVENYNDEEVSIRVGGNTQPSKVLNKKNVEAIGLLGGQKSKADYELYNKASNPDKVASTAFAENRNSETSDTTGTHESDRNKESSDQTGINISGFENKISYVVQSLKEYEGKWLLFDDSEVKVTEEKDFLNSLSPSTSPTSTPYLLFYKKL
# Summary of the method: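 USP1/UAF1 complex at 1 nM preincubated 15 min at room temperature with compound, then Ub-Rho substrate added at 150 nM final. Fluorescence (480/540 nm) read kinetically in 50 mM HEPES pH 7.8, 0.5 mM EDTA, 1 mM TCEP, 0.1 mg/ml BSA, 0.01% Tween-20.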
# [6] = measured here: cell count channel max response
# [7] = measured here: lipid channel max response
SMILES,Potency [1],Potency [2],Potency [3],"activity change, negative = inhibition [4]","max response [4, 6]","max response [4, 7]",Potency [5]
NC(N)=NCCCC(NC(=O)C(N)Cc1ccc(O)cc1)C(=O)O (stereo not drawn),inactive,inactive,inactive,5.19% (inactive),20.9%,29%,inactive
Cc1onc(-c2ccccc2)c1C(=O)NC1C(=O)N2C(C(=O)O)C(C)(C)S[C@@H]12 (stereo partly drawn),inactive,inactive,inactive,9.92% (inactive),9.88%,24.8%,inactive
COc1cc2c(cc1O)C(Cc1ccc(O)cc1)N(C)CC2 (stereo not drawn),inactive,inactive,inactive,2.46% (inactive),13.5%,17.7%,inactive
CCNC(=O)CCC(N)C(=O)O (stereo not drawn),inactive,inactive,inactive,2.77% (inactive),9.46%,16.9%,inactive
CC(=O)Oc1cc(-c2coc3cc(OC(C)=O)c(OC(C)=O)c(OC(C)=O)c3c2=O)cc(OC(C)=O)c1OC(C)=O,inactive,inactive,inactive,13.7% (inactive),12.1%,28.6%,inactive
CC(C)C1COc2cc3oc(=O)ccc3cc2O1 (stereo not drawn),inactive,inactive,inactive,9.84% (inactive),6%,13.7%,inactive
COc1cc2c(cc1OC)C1(O)C(=O)c3ccc(O)c(C(=O)O)c3OC1CO2 (stereo not drawn),inactive,inactive,inactive,8.88% (inactive),8.21%,21.1%,inactive
C=C1CCC(O)C/C1=C/C=C1\CCC[C@@]2(C)C(C(C)/C=C/C(C)C(C)C)CC[C@@H]12 (stereo partly drawn),inactive,inactive,inactive,14.3% (inactive),33.4%,55.4%,inactive
COc1ccc(-c2coc3cc(O)ccc3c2=O)c(OC)c1O,inactive,inactive,inactive,-3.58% (inactive),12.3%,2.49%,inactive
CCC(/C=C/C(C)C1CCC2C3CCC4=CC(=O)CC[C@@]4(C)C3CC[C@@]12C)C(C)C (stereo partly drawn),inactive,inactive,inactive,4.65% (inactive),11.9%,16.6%,inactive
CC1(C)C=Cc2cc3ccc(=O)oc3cc2O1,inactive,inactive,inactive,11.6% (inactive),-4.2%,7.43%,inactive
CC(=O)/C(=C\c1ccccc1)CC(=O)O,inactive,inactive,inactive,9.42% (inactive),12.7%,23.6%,inactive
NCCCCC(N)C(=O)NC(Cc1ccc(O)cc1)C(=O)NC(CCCCN)C(=O)O (stereo not drawn) (H-Lys-Tyr-Lys-OH; configuration not given here),inactive,inactive,inactive,1.3% (inactive),3.42%,5.58%,inactive
C[C@@H]1OC(OC2C(OC3CC[C@@]4(C)C5CC=C6C7CC(C)(C)CC[C@@]7(C(=O)O)CCC6(C)C5(C)CCC4[C@]3(C)CO)OCC(O)C2O)C(O)C(O)C1O (stereo partly drawn),inactive,inactive,inactive,3.66% (inactive),9.24%,14.3%,inactive
CC1CCC(C(C)C)[C@H](OC(=O)c2ccccc2)C1 (stereo partly drawn),inactive,inactive,inactive,5.46% (inactive),10.9%,15.1%,inactive
CC(C)CC(NC(=O)CN)C(=O)NC(Cc1ccccc1)C(=O)O (stereo not drawn) (H-Gly-Leu-Phe-OH; configuration not given here),inactive,inactive,inactive,6.28% (inactive),3.97%,11.6%,inactive
Nc1nc(O)c2ncn([C@H]3CC[C@@H](CO)O3)c2n1,inactive,inactive,inactive,7.72% (inactive),-2.43%,2.95%,inactive
CC(=O)Oc1ccc2c(c1OC(C)=O)OCC1(O)Cc3c(cc(OC(C)=O)c(OC(C)=O)c3OC(C)=O)C21 (stereo not drawn),inactive,inactive,inactive,0.943% (inactive),9.82%,11.3%,inactive
CC1CCC2(OC1)OC1CC3C4CC[C@@H]5CC(O)CC[C@@]5(C)C4CC(=O)[C@]3(C)C1C2C (stereo partly drawn),inactive,inactive,inactive,9.56% (inactive),0.354%,13.1%,inactive
CC(C)(O)CCC(O)[C@@](C)(O)C1CC[C@]2(O)C3=CC(=O)C4CC(O)C(O)C[C@]4(C)C3CC[C@]12C (stereo partly drawn),inactive,inactive,inactive,2.72% (inactive),-2.83%,0.37%,inactive
CC(=O)N[C@H](Cc1c[nH]c2ccccc12)C(N)=O,inactive,inactive,inactive,4.6% (inactive),3.77%,4.03%,inactive
COc1ccc(-c2oc3c(CC=C(C)C)c(O[C@H]4OC(CO)C(O)C(O)C4O)cc(O)c3c(=O)c2O[C@@H]2OC(C)C(O)C(O)C2O)cc1 (stereo partly drawn),inactive,inactive,inactive,3.91% (inactive),22%,29.5%,inactive
CC(=O)OC1CCC2(C)C(=CC=C3C2CCC2(C)C3CCC2C(C)/C=C/C(C)C(C)C)C1(C)C (stereo not drawn),inactive,inactive,inactive,1.79% (inactive),12.2%,14.9%,inactive
CC12CCC3C(CC3(C)C)C(C)(CCC1=O)O2 (stereo not drawn),inactive,inactive,inactive,8.76% (inactive),19%,26.9%,inactive
C=C1CCC(C2CC(=O)OC2=O)C(=O)CCC2C1CC2(C)C (stereo not drawn),inactive,inactive,inactive,4.44% (inactive),19.1%,26.1%,inactive

SMILES,Potency [1],Potency [2],Potency [3],"activity change, negative = inhibition [4]","max response [4, 6]","max response [4, 7]",Potency [5]
CC(C)CCCC(C)C1CCC2C3CC[C@H]4CC(=O)CC[C@@]4(C)C3CC[C@@]12C (stereo partly drawn),inactive,inactive,inactive,1.96% (inactive),8.57%,10.7%,inactive
C#CCCCCCCCCCCCC(=O)CC(O)COC(C)=O (stereo not drawn),inactive,inactive,inactive,3.5% (inactive),13.4%,17.1%,inactive
CC(C)c1c(O)c(-c2cc3c(c(C(C)C)c2O)CCC2C(C)(C)CCC[C@@]32C)cc2c1CCC1C(C)(C)CCC[C@@]21C (stereo partly drawn),inactive,inactive,inactive,8.62% (inactive),4.25%,16.8%,inactive
C=C(C)C1(O)OC(=O)C=C1OC (stereo not drawn),inactive,inactive,inactive,-0.62% (inactive),-1.24%,-2.01%,inactive
CNC1C(O)C(O)C(CO)O[C@H]1OC1C(O[C@@H]2C(O)C(O)[C@@H](N=C(N)N)C(O)C2N=C(N)N)OC(C)[C@]1(O)C=O (stereo partly drawn),inactive,inactive,inactive,11.1% (inactive),10.8%,24.1%,inactive
CC1(C)Oc2ccc3ccc(=O)oc3c2CC1O (stereo not drawn),inactive,inactive,inactive,-1.55% (inactive),16%,13.9%,inactive
CCCCCCCCCCCCCc1ccco1,inactive,inactive,inactive,1.58% (inactive),-6.07%,3.51%,inactive
Nc1ncnc2c1nc(Br)n2C1CC(O)C(CO)O1 (stereo not drawn),inactive,inactive,inactive,2.34% (inactive),9.06%,11.8%,inactive
CCOC(=O)C(=O)C1(C(=O)OCC)Oc2cc(OC)cc(OC)c2C(=O)C1c1ccccc1 (stereo not drawn),inactive,inactive,inactive,5.57% (inactive),9.96%,15%,inactive
NCC1OC(OC2C(N)CC(N)[C@@H](O)[C@@H]2OC2O[C@H](CO)[C@@H](O[C@@H]3OC(CN)C(O)C(O)C3N)C2O)C(N)C(O)C1O (stereo partly drawn),inactive,inactive,inactive,9.63% (inactive),15.6%,30%,inactive
CCCCCCCCCCCCC(C(=O)O)C(C)C(=O)O (stereo not drawn),inactive,inactive,inactive,4.67% (inactive),6.54%,14%,inactive
CC(=O)N1CCCC1C(=O)O (stereo not drawn),inactive,inactive,inactive,7.19% (inactive),1.45%,9.22%,inactive
COc1ccc(CCC(=O)c2c(O)cc(OC3OC(CO)C(O)C(O)C3O[C@@H]3OC(C)C(O)C(O)C3O)cc2O)cc1O (stereo partly drawn),inactive,inactive,inactive,7.07% (inactive),3.74%,14.6%,inactive
COC1C(O)C(O)C(O)C(O)C1O (stereo not drawn),inactive,inactive,inactive,5.15% (inactive),13.2%,22.7%,inactive
C=C(C)C1COc2cc3oc(=O)ccc3cc2O1 (stereo not drawn),inactive,inactive,inactive,14.3% (inactive),12.5%,28.8%,inactive
Nc1nc2nc(Cl)[nH]c2c(=O)[nH]1,inactive,inactive,inactive,6.34% (inactive),6.47%,14.5%,inactive
CC1CCC2(OC1)OC1CC3C4CCC5CC(O)CCC5(C)C4=CCC3(C)C1C2C (stereo not drawn),inactive,inactive,inactive,-0.725% (inactive),2.89%,3.25%,inactive
NC1=NCCN1CC(=O)O,inactive,inactive,inactive,4.53% (inactive),1.34%,10.9%,inactive
CC1CCC2(C(=O)O)CCC3(C)C(=CCC4C3(C)CCC3[C@@]4(C)CC(O)C(O)[C@@]3(C)CO)C2C1C (stereo partly drawn),inactive,inactive,inactive,3.5% (inactive),22.9%,33.5%,inactive
CC1CC[C@@]2(OC1)OC1CC3C4CC=C5CC(O)CC[C@@]5(C)C4CC[C@]3(C)C1C2C (stereo partly drawn),inactive,inactive,inactive,5.92% (inactive),10.1%,19%,inactive
COc1cc(O)ccc1C(C)=O,inactive,inactive,inactive,7.68% (inactive),24.4%,34.1%,inactive
OCC1OC(n2cnc3c(NCc4ccco4)ncnc32)C(O)C1O (stereo not drawn),inactive,inactive,inactive,-0.247% (inactive),-4.44%,-3.92%,inactive
C/C=C1\C2C=C(C)C[C@@]1(N)c1ccc(=O)[nH]c1C2,inactive,inactive,inactive,13.7% (inactive),9.87%,26.4%,inactive
COC(=O)Oc1ccccc1C(=O)O,inactive,inactive,inactive,5.3% (inactive),15.1%,21.1%,inactive
